Potency and affinity values are given separately.
How the values were obtained:
Staphylococcus aureus = details: Concentration 32 ug.mL-1;; ASSAY_TEST Inhibition of Bacterial Growth; detection method Absorption (OD600); MEDIA CAMHB; plate type 384well; NBS; CORNING #3640; time 18 hr
Escherichia coli = details: Concentration 32 ug.mL-1;; ASSAY_TEST Inhibition of Bacterial Growth; detection method Absorption (OD600); MEDIA CAMHB; plate type 384well; NBS; CORNING #3640; time 18 hr

| Structure (SMILES) | Inhibition (Staphylococcus aureus) [%] | Inhibition (Escherichia coli) [%] |
| --- | --- | --- |
| CC(=O)c1ccc(NC(=O)Cn2nc3c(Sc4ccc(C)cc4C)nccn3c2=O)cc1 | -12.01 | -21.11 |
| COc1cccc(CNC(=O)CSc2nnc3c(=O)n(-c4cccc(OC)c4)ccn23)c1 | 1.1 | 0.96 |
| COc1cccc(-n2ccn3c(SCc4cc(C)ccc4C)nnc3c2=O)c1 | 11.56 | -0.49 |
| COCCCNC(=O)CSc1nnc2c(=O)n(Cc3ccccc3F)ccn12 | -1.95 | 0.71 |
| O=C(CCc1nnc2c(N3CCCCC3)nc3ccccc3n12)NCc1ccc(Cl)cc1 | 12.63 | 0.78 |

— ChEMBL document CHEMBL4513146, “CO-ADD screening of Karazin Kharkiv National University (Ukraine) compounds”
